Bioassay records (PubChem)
A selection: hits, their analogues and other compounds. The true share with any hit is near 4.7%.
D1 antagonist = blocks dopamine activation of the human D1 receptor. P21728. HEK293 TREx D1 cells, calcium flux, dopamine EC80; active compounds read low. 3.2% of 360,000 active. AID 504652. activity change, negative = inhibition, % at 10 µM; in the data active = activity change below about -30%; note: % is set by controls: 0 for no effect and ±100 for the full control effect
Target sequence (P21728 whole entry, looked up): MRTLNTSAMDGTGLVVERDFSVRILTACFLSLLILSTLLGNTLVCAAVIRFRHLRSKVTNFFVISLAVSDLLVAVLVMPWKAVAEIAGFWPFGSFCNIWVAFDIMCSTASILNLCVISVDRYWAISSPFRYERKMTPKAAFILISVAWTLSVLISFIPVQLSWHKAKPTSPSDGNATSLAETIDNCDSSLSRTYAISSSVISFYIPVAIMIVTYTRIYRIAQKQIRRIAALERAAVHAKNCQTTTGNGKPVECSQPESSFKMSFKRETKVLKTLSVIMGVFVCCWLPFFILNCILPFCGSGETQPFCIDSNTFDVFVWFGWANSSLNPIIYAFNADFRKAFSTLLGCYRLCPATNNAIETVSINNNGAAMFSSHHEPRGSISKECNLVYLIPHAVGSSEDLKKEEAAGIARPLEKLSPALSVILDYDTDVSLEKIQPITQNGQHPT
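Cells carrying a force-coupled, tetracycline-inducible human D1 receptor report calcium flux. Each well gets a 10 s baseline, compound with 180 s monitoring, then an EC80 dopamine stimulus with a second 180 s kinetic read.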
D1 ag = agonists of human D1 dopamine receptor | 1% of 360,000 active | P21728 | activation, % at 2 µM | HEK293 T-REx D1 cells, calcium flux, agonist mode | AID 504660; note: 0% is about no effect
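Agonism was scored from calcium flux recorded over 180 s (1 read/s) after pintool compound addition, following a 10-cycle baseline. Cells were inducible force-coupled HEK293 TREx D1, plated overnight at 30 C and loaded with no-wash calcium dye.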
D1 potentiator = enhances dopamine response at the human D1 receptor | P21728 | potentiation, % at 10 µM | 0.036% of 360,000 active | HEK293 TREx D1 cells, calcium flux, dopamine EC20 potentiation; in the data active = potentiation above about 30%; note: 0% is about no effect
TRHR agonist = TRH receptor (human) agonism; activation, % at 2 µM; 0.18% of 360,000 active; AID 493084; P34981; TRHR cells, calcium flux fluo-8, FDSS agonist mode; note: 0% is about no effect
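Agonist-mode FDSS calcium read (Ex 480/Em 530, 1 s cycles) in 1536-well TRHR cells with fluo-8 dye, after 10-cycle baseline and 23 nL compound addition; TRH at EC20 (10 nM final) added afterwards for the enhancer phase.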
TRHR enhancer = TRH receptor (human) allosteric enhancement; P34981; TRHR cells, fluo-8 calcium fluorescence, EC20 TRH enhancement; enhancement, % at 2 µM; 0.66% of 360,000 active; AID 493056; in the data active = enhancement above about 30%; note: 0% is about no effect
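Enhancer read-out: after compound pinning and an initial kinetic agonist-mode read, an EC20 of TRH (10 nM final) was injected and fluo-8 calcium signal (Ex 480/Em 530) followed at 1 s/cycle for 100 cycles in TRHR-expressing cells.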
Active calls of the source: *; . = not tested or not shown. Cut-off read from the data, not from the text of the source, unless noted: active = activation above about 30%; inactive = the rest.

SMILES | D1 antagonist | D1 ag | D1 potentiator | TRHR agonist | TRHR enhancer
C#Cc1ccc(CN2CCC(C(=O)Nc3ccc(Oc4ccccc4)nc3)CC2)cc1 | -12 | 41* | -5 | 3 | 3
Cn1c(-c2ccc(S(=O)(=O)N3CCCC3)cc2)csc1=Nc1ccc(Cl)c(Cl)c1 | -14 | -1 | 0 | -1 | -2
Cc1ccc(-c2noc(C3CCCN(C(=O)c4c(F)cccc4F)C3)n2)cc1 (stereo not given) | -10 | 3 | -3 | -1 | -5
O=[S+]([O-])(c1ccc2ncsc2c1)N1CCN([S+](=O)([O-])c2c(F)cccc2F)CC1 | -28 | -1 | 2 | 1 | -1
COc1ccc2nc(/N=C\N(C)C)sc2c1 | -23 | 2 | -4 | 0 | 5
CC(CNC(=O)c1ccc2nc(CCc3ccccc3)oc2c1)c1ccccc1 (stereo not given) | -8 | 21 | -2 | 2 | 0
O=C(O)c1ccccc1C(=O)N1CC=C(c2ccccc2)CC1 | -39* | 2 | -3 | 1 | -1
C/C(=N/NC(=O)c1ccc(Cl)s1)c1cccnc1 | -48* | 7 | -11 | 2 | 22
CCC(=O)N(CCC1(C(C)C)CCOC(C)(C)C1)C(C)c1cccs1 (stereo not given) | 0 | 0 | 5 | 0 | -8
CCCCOc1ccc(C(=O)NNC(=O)C2C3CCC(C3)C2C(=O)O)cc1 (stereo not given) | 3 | 1 | 4 | 0 | 0
COC(=O)c1ccc(NC(=O)CC2C(=O)N(c3ccccc3)C(=O)N2Cc2cccs2)cc1 (stereo not given) | -13 | 0 | -5 | 0 | 2
CC(C)C[C@@H](CN=[N+]=[N-])N1CCN(C)CCC1=O | -3 | 2 | 2 | 0 | 31*
CCNc1ccccc1CP(=O)(c1ccccc1)c1ccccc1O (stereo not given) | -1 | 35* | -6 | 18 | 5
CCN(C(=O)c1ccc2c(=O)n3c(nc2c1)CCCCC3)c1cc(C)ccc1C | -52* | 0 | -3 | 0 | 3
COCCNC(=O)C1CCN(C(=O)c2cc3sccc3n2Cc2ccc(F)cc2)CC1 | -49* | 8 | -10 | 2 | 0
COc1ccc(NC(=O)CCS(=O)(=O)c2ccc(Br)s2)cc1 | -37* | 0 | -4 | -1 | 4
CCc1cc2c(SCc3ccc(C(=O)OC)o3)ncnc2s1 | -32* | 2 | -2 | 0 | -2
CCOc1cc(C(=O)Nc2cc(C)ccc2C)ccc1OCC(=O)N1CCCCC1 | -90* | 2 | -11 | 0 | 0
CCN1C(=O)/C(=C2\C=Cc3ccccc3N2CC)SC1=S | -33* | -2 | -5 | 0 | -8
CCOC(=O)c1ccc(NC(=O)c2ccc(OC(C)C)c(OC)c2)cc1 | -32* | 0 | -13 | -1 | -4
Clc1ccc(OCCOCCNCc2ccccc2)cc1Cl | -26 | 47* | -5 | 2 | 3
COC(=O)c1cc(NC(=O)c2ccc(F)cc2)cc(C(=O)OC)c1 | 13 | 1 | 3 | 0 | -6
COc1ccc(NC(=O)Cn2c(=O)n(CCc3ccccc3)c(=O)c3sc4ccccc4c32)cc1 | -8 | 4 | 0 | -2 | 14
Cc1c(/C=N\NC(=O)C2COc3ccc(C(C)(C)C)cc3O2)c2ccccc2n1C (stereo not given) | -86* | -1 | -12 | 1 | -24
CN(CC(=O)NCc1ccccc1)Cc1ccc(Cl)cc1 | 3 | 0 | -1 | -1 | 33*
SMILES | D1 antagonist | D1 ag | D1 potentiator | TRHR agonist | TRHR enhancer
CCCOc1ccc(NC(=O)CC2C(=O)N(c3ccc(C)cc3)C(=O)N2Cc2cccc(OC)c2)cc1 (stereo not given) | -13 | 5 | -3 | 0 | 1
Cc1ccc(C)c(N2CCN(CCCNC(=O)Cn3ncc4c([nH]c5ccccc54)c3=O)CC2)c1 | -25 | -2 | 4 | 0 | 4
CCCc1nn2c(=O)cc(COC(=O)CNC(=O)COc3ccc(C)cc3)nc2s1 | -19 | 0 | -7 | 0 | -4
CCCCNC(=O)C1c2ccccc2Oc2ccccc21 | -1 | 1 | 1 | 0 | -3
O=S(=O)(NCC(c1ccco1)N1CCN(c2ccccc2)CC1)c1ccccc1 (stereo not given) | . | -4 | 0 | 0 | -3
COc1ccc(N(C)S(=O)(=O)c2cccc(C(=O)Nc3cccc(C(=O)NC4CC4)c3)c2)cc1 | -53* | 6 | -14 | 0 | 0
CCc1cccc(CN2CCC(CNC(=O)Nc3ccc(Cl)cc3)CC2)c1 | -44* | 39* | -7 | 1 | 0
Cc1nn(C)c2c1c(-c1ccccc1)cc(=O)n2Cc1c(F)cccc1Cl | 8 | 3 | 2 | 1 | 1
CCc1nc(NC(C)(C)C)c2cnn(-c3ccccc3)c2n1 | 32 | 32* | 6 | 1 | -5
CCOc1ccc(C(=O)Nc2ccc(N3CCN(C(C)=O)CC3)cc2)cc1[N+](=O)[O-] | -13 | 0 | -6 | 1 | -9
COCCCNC(=O)C1CCCN(c2ncnc3onc(C)c23)C1 (stereo not given) | -18 | 9 | -6 | 1 | 10
CCn1c(C(=O)N2CCC(C(=O)N3CCN(c4cccc(C)c4C)CC3)CC2)cc2sccc21 | -15 | 3 | -4 | 0 | 2
CC(C)CN(CC(C)C)C(=O)C1CCCN(S(=O)(=O)c2ccc3c(c2)oc(=O)n3C)C1 (stereo not given) | -31* | 1 | -1 | -1 | 5
Cc1ccc(S(=O)(=O)c2nc(S(C)(=O)=O)sc2NCc2ccccc2)cc1 | -7 | 9 | 0 | 0 | 1
CS(=O)(=O)N(Cc1ccccc1)c1ccc(C(=O)Nc2ccccc2C(=O)O)cc1 | 7 | 1 | 18 | -1 | 1
COc1cc(Cl)c(C)cc1NC(=O)c1cnc(N2CCCCC2)c2ccccc12 | 26 | 2 | -3 | 0 | 0
CCOC(=O)c1ccccc1NC(=O)Cn1c(=O)n(Cc2nc(-c3ccccc3)no2)c(=O)c2ccccc21 | 3 | -1 | -1 | 0 | -2
CCN(Cc1nc(-c2cccc(C)c2)no1)C(=O)c1ccc2c(c1)OCO2 | 7 | 35* | . | -1 | 6
CCOC(=O)c1ccc(NC(=S)N2CCCC(C(=O)N3CCCC3)C2)cc1 (stereo not given) | -89* | 2 | -10 | 0 | 3
Cc1cccc(C)c1-n1ncc(C(=O)NC2CCCC2)c1C1CCN(C(=O)OC(C)(C)C)CC1 | 7 | 1 | 2 | 0 | 7
COc1ccc(Cl)cc1NC(=O)C(=O)NCc1ccncc1 | -38* | 2 | -13 | -2 | 28
Cc1cc(C)cc(N2C(=O)CC(n3nc(C)cc3C)C2=O)c1 (stereo not given) | -43* | 3 | -8 | 1 | 11
CCn1c(=O)c2cc(C(=O)Nc3cc(OC)c(OC)c(OC)c3)sc2c2ccccc21 | 12 | 2 | 1 | 0 | 0
